The targets below were run with C#CCNC(=O)CCSSCCC(=O)NCCc1ccc(C=O)c(C=O)c1 (assay: lysine labeling ratio R10:1 (500 µM / 50 µM probe), SILAC-ABPP in living cells; higher = lower intrinsic lysine reactivity toward the probe, active = 2 or less). Settings: HeLa; probe concentrations 500 vs 50 µM.
Outline: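 Forward and reverse SILAC label swaps were used with living light and heavy HeLa cells in PBS at room temperature, which were given an alkyne-tagged, disulfide-linked lysine probe at 50 µM or 500 µM. R is the per-lysine filtered median high-probe/low-probe MS1 peptide ratio, with the median then taken across both swap directions. Values are limited to 20.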

UniProt Q13813, sequence (Q13813 whole entry): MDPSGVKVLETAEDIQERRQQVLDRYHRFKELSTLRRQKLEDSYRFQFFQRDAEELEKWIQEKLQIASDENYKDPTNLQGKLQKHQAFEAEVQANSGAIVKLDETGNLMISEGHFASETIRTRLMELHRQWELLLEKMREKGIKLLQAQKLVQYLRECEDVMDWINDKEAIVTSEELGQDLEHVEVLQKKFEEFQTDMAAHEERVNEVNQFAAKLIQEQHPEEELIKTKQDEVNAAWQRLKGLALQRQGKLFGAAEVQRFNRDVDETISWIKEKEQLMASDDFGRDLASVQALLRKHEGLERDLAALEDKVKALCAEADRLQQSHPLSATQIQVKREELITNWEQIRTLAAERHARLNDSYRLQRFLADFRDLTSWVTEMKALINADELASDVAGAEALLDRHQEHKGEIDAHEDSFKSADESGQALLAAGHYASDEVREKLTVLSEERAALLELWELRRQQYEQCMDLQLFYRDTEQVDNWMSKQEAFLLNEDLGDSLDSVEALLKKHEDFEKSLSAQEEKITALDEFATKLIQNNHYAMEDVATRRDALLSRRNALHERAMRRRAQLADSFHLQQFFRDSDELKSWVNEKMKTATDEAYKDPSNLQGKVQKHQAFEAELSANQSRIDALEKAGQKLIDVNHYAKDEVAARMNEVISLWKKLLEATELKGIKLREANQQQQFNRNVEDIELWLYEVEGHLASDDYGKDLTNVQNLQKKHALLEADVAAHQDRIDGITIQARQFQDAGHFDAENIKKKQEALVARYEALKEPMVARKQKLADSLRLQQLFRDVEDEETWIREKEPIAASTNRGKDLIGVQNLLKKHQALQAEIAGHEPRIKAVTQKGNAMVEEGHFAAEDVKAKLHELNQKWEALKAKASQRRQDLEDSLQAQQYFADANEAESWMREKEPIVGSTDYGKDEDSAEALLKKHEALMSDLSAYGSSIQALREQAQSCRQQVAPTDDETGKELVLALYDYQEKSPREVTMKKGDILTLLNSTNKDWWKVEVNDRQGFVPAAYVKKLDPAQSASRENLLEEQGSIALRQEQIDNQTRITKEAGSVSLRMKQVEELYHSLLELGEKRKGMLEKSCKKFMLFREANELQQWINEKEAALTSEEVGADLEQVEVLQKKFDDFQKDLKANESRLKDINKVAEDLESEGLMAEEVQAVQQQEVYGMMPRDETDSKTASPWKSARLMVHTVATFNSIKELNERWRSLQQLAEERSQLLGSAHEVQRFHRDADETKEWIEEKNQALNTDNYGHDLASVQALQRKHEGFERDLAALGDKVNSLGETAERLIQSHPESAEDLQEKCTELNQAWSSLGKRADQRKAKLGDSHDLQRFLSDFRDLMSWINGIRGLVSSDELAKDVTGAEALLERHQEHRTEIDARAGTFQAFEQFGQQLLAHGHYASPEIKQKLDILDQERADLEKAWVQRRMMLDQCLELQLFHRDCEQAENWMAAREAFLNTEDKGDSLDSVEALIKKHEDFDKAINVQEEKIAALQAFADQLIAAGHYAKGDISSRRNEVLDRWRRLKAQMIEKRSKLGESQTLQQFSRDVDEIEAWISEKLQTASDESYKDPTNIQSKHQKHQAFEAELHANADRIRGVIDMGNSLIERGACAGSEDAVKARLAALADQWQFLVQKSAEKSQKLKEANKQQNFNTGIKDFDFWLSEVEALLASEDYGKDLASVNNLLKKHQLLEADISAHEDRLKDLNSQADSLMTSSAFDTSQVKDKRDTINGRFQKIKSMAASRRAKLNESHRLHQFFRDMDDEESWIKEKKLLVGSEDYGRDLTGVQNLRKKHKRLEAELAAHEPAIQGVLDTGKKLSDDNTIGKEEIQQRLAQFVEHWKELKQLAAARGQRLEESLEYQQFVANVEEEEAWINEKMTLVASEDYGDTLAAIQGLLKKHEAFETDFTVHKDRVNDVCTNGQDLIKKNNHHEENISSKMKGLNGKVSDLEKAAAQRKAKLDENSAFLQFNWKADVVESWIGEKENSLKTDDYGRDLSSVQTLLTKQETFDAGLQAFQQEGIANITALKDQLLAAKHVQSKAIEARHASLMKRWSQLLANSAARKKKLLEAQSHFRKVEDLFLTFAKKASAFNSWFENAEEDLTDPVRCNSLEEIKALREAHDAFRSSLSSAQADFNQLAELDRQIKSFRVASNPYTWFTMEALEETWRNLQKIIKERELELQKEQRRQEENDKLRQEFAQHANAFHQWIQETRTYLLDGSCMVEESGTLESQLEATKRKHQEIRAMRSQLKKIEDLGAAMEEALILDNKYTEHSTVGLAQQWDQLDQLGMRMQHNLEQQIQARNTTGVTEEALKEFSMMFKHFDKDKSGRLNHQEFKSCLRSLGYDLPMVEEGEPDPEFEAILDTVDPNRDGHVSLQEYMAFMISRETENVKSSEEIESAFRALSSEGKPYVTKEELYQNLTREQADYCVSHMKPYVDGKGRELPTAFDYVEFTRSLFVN
UniProt Q9Y230, sequence (Q9Y230 whole entry): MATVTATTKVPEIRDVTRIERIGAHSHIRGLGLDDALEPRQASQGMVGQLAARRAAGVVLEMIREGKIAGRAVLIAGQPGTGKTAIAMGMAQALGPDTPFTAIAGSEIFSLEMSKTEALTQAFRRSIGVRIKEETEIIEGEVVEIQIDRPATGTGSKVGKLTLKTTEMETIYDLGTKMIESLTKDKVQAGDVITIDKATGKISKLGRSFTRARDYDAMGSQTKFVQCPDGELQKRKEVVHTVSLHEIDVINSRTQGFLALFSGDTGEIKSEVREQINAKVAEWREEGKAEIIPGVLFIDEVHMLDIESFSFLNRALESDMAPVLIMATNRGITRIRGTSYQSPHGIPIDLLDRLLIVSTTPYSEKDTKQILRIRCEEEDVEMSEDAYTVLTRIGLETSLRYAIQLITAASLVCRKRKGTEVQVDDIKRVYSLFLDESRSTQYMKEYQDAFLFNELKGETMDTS
UniProt P55145, sequence (P55145 whole entry): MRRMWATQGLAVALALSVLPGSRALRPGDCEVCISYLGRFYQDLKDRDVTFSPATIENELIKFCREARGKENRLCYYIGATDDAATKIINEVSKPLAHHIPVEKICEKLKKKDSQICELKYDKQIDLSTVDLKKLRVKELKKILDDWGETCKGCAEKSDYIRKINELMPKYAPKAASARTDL
UniProt P06213, sequence (P06213 whole entry): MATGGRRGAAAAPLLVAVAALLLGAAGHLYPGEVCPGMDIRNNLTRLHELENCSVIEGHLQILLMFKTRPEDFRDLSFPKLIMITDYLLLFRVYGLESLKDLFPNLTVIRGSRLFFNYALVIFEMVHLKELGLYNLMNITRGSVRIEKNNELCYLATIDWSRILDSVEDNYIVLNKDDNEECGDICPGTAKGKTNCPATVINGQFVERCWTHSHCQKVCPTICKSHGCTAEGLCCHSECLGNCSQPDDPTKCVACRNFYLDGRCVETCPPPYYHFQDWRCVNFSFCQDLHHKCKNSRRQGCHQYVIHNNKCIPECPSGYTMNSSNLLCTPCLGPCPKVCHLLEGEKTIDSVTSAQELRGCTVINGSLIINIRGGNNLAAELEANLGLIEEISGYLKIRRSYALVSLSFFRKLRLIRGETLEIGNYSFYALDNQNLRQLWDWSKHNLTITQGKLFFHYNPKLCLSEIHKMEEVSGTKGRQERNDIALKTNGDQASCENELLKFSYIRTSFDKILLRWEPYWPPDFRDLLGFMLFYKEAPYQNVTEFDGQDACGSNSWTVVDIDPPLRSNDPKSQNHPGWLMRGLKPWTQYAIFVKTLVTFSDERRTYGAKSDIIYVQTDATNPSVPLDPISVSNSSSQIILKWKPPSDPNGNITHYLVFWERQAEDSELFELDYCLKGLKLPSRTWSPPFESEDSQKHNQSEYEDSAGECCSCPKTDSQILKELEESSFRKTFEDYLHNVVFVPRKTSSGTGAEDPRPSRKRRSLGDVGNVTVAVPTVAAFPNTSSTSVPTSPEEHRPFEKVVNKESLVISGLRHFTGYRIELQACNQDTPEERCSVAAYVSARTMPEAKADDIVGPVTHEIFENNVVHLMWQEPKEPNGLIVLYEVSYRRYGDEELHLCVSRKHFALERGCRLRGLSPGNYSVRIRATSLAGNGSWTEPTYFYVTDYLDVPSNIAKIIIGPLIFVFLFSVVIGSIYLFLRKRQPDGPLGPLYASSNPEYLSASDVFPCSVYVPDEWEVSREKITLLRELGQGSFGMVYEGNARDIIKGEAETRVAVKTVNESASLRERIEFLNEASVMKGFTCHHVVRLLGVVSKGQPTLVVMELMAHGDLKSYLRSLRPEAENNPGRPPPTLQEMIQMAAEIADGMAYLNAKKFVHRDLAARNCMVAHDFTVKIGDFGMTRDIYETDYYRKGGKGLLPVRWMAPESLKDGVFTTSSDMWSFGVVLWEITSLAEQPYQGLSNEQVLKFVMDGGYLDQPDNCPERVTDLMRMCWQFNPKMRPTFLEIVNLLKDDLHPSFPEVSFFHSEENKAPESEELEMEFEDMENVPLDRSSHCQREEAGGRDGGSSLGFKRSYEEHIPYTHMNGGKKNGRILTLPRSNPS
UniProt Q9H3K2, sequence (Q9H3K2 whole entry): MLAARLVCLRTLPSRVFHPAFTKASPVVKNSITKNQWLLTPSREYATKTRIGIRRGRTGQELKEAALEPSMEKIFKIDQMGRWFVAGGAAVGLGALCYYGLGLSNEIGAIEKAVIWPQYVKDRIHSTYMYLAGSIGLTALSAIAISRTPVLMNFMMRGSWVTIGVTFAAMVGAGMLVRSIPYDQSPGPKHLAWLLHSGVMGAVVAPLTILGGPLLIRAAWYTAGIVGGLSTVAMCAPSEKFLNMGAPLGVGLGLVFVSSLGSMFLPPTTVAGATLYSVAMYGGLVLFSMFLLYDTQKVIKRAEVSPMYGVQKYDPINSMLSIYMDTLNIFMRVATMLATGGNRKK

Target	lysine labeling ratio R10:1
ACSL3 (lysine site: K422) (UniProt O95573)	1.49 (active)
TLN1 (lysine site: K357) (UniProt Q9Y490)	1.16 (active)
EGFR (lysine site: K538) (UniProt P00533)	5.46 (inactive)
INSR (lysine site: K476) (UniProt P06213)	1.75 (active)
GHITM (lysine site: K76) (UniProt Q9H3K2)	4.44 (inactive)
FLNA (lysine site: K916) (UniProt P21333)	1.76 (active)
TFPI (lysine site: K102) (UniProt P10646)	7.9 (inactive)
XRCC6 (lysine site: K297) (UniProt P12956)	1.09 (active)
TFRC (lysine site: K673) (UniProt P02786)	3 (inactive)
UniProt Q9NYQ7 (lysine site: K548)	1.02 (active)
ANXA1 (lysine site: K214) (UniProt P04083)	6.33 (inactive)
UniProt P55145 (lysine site: K45)	4 (inactive)
ENO1 (lysine site: K256) (UniProt P06733)	1.87 (active)
RUVBL2 (lysine site: K427) (UniProt Q9Y230)	2.02 (inactive)
SLC25A1 (lysine site: K160) (UniProt P53007)	2.79 (inactive)
UniProt P59998 (lysine site: K44)	7.73 (inactive)
KRT18 (lysine site: K317) (UniProt P05783)	7.92 (inactive)
UniProt Q8WXI7 (lysine site: K13714)	7.68 (inactive)
RPL28 (lysine site: K135) (UniProt P46779)	3.84 (inactive)
SPTAN1 (lysine site: K2000) (UniProt Q13813)	0.553 (active)
A2M (lysine site: K116) (UniProt P01023)	0.757 (active)
CELSR2 (lysine site: K2001) (UniProt Q9HCU4)	1.5 (active)
IGF1R (lysine site: K502) (UniProt P08069)	2.64 (inactive)
